From PubChem BioAssay (Tox21)
Results filed as inconclusive are left out. A call without a number means that no potency is given here. Values without a mark were called inactive. Active and inactive are the calls of the source. Calls follow the shape of the dose curve; as a rule, active = well fitted activation curve with a large enough effect in the signal ratio in the repeat runs (not every such curve was filed as active); inconclusive = weak or mixed curves; inactive = flat fitted curve, though single readings scatter; the % refers to the signal ratio. Bridge positions count the residues as written; N and C are the ends. Square brackets hold non-standard residues; d marks the D form. Peptide text beside a SMILES is read from it. hArg = N=C(N)NCCCC[C@H](N)C(=O)O; pGlu = O=C1CC[C@@H](C(=O)O)N1; Mpa = O=C(O)CCS

Assay: p53 small molecule agonists, cell-based qHTS assay (AID 1963582)
Procedure, shortened: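 After plating, p53RE-bla cells sat 5 h in the incubator; compounds or DMSO vehicle were pinned in; a 16 h incubation at 37 C followed; FRET substrate was added and, 2 h later at RT, fluorescence was measured.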
Potency is read from the fitted curve at half-maximal effect.

## C=COCCOCCOC=C
  Potency: inactive

## O=S(=O)(O)c1cc(S(=O)(=O)O)c2ccc3c(S(=O)(=O)O)cc(S(=O)(=O)O)c4ccc1c2c43
  activation: 4.26% [at 13.5 µM]

## CCCCCC=CCC=CCCCCCCCC(=O)OCC
  Potency: inactive

## C[C@@H]1C[C@H]2[C@@H]3CCC4=CC(=O)C=C[C@]4(C)[C@@]3(Cl)[C@@H](O)C[C@]2(C)[C@@]1(OC(=O)c1ccco1)C(=O)CCl
  Potency: inactive

## CC(C)Nc1ccc(NC(C)C)c2c1C(=O)c1ccccc1C2=O
  Potency: inactive

## CCc1cccc2c(CCO)c[nH]c12
  Potency: inactive

## O=C(Cl)c1cc(Cl)cc(Cl)c1
  Potency: inactive

## COC(=O)c1ccc(C(=O)O)cc1
  Potency: inactive

## CNCC(O)c1ccc(O)c(O)c1 (centres undefined)
  Potency: inactive

## c1ccc(C[n+]2cccc3ccccc32)cc1
  Potency: inactive

## CC1(C)O[C@@H]2C[C@H]3[C@@H]4CCC5=CC(=O)CC[C@]5(C)[C@@]4(F)[C@@H](O)C[C@]3(C)[C@]2(C(=O)CCl)O1
  Potency: inactive

## CCCCNC1CC(C)(C)NC(C)(C)C1
  Potency: inactive

## C[C@]12CCC(=O)C=C1C=C[C@@H]1[C@@H]2CC[C@@]2(C)[C@H]1CC[C@@]21CCC(=O)O1
  Potency: inactive

## CC(C)COCC(CN(Cc1ccccc1)c1ccccc1)N1CCCC1 (centres undefined)
  Potency: inactive

## CCCC(CC)c1ccccc1 (centres undefined)
  Potency: inactive

## CCNC(=O)[C@@H]1CCCN1C(=O)[C@H](CCCN=C(N)N)NC(=O)[C@H](CC(C)C)NC(=O)CNC(=O)[C@H](Cc1ccc(O)cc1)NC(=O)[C@H](CO)NC(=O)[C@H](Cc1c[nH]c2ccccc12)NC(=O)[C@H](Cc1cnc[nH]1)NC(=O)[C@@H]1CCC(=O)N1 ([pGlu]HWSYGLRP-NHEt)
  Potency: inactive

## CC(=O)NCCCS(=O)(=O)O
  Potency: inactive

## CCCCC(=O)O[C@]1(C(=O)CO)[C@@H](C)C[C@H]2[C@@H]3CCC4=CC(=O)C=C[C@]4(C)[C@@]3(F)[C@@H](O)C[C@@]21C
  Potency: inactive

## Cc1[nH]cnc1C[C@H]1CCc2c(C)c3ccccc3n2C1=O
  Potency: inactive

## CC(NCCC(c1ccccc1)c1ccccc1)c1ccccc1 (centres undefined)
  Potency: inactive

## CCCc1ncc(C[n+]2ccccc2C)c(N)n1
  Potency: inactive

## CC(=O)NC1(c2cccc(F)c2)CCN(CC[C@@]2(c3ccc(Cl)c(Cl)c3)CN(c3ccccc3)C(=O)CO2)CC1
  Potency: inactive

## CC(C)NC[C@@H](O)COc1ccc(CC(N)=O)cc1
  Potency: inactive

## CCCCCCOc1cc(C)c(O)c(C)c1C
  Potency: inactive

## Clc1ccc2cc3ccccc3cc2c1
  Potency: 40.7 µM (active)

## CC(Cc1cccc(C(F)(F)F)c1)NCCOC(=O)c1ccccc1 (centres undefined)
  Potency: inactive

## CN1CCN2c3ccccc3Cc3ccccc3C2C1 (centres undefined)
  Potency: inactive

## C[C@H](CCC(=O)O)[C@H]1CC[C@H]2[C@@H]3CC[C@@H]4C[C@H](O)CC[C@]4(C)[C@H]3C[C@H](O)[C@]12C
  Potency: inactive

## C[C@@H]1C[C@H]2[C@@H]3CCC4=CC(=O)C=C[C@]4(C)[C@@]3(F)[C@@H](O)C[C@]2(C)[C@@]1(O)C(=O)COC(=O)c1ccncc1
  Potency: inactive

## NC(=O)[C@@H]1CSSCCC(=O)N[C@@H](CCCCN=C(N)N)C(=O)NCC(=O)N[C@@H](CC(=O)O)C(=O)N[C@@H](Cc2c[nH]c3ccccc23)C(=O)N2CCC[C@H]2C(=O)N1 ([Mpa][hArg]GDWPC-NH2; disulfide 1-7)
  Potency: inactive

## Cc1ccc(C(=O)C(C)CN2CCCCC2)cc1 (centres undefined)
  Potency: inactive

## O=S(=O)(O)c1cc(Cl)c(Cl)cc1Cl
  Potency: inactive

## CCN(CC)CCNC(=O)COc1ccc(OC)cc1
  Potency: inactive

## Cc1cc(C)c(/C=C2\C(=O)Nc3ccccc32)[nH]1
  Potency: inactive

## C[C@]12CCC(=O)C=C1[C@@H]1C[C@@H]1[C@H]1[C@@H]3[C@@H]4C[C@@H]4[C@@]4(CCC(=O)O4)[C@@]3(C)CC[C@@H]12
  Potency: inactive

## CCCCCCCCCCCCOCCOCCOCCOCCOCCOCCOCCOCCOCCO
  Potency: inactive

## CCn1ccc(NS(=O)(=O)c2ccc(N)cc2)nc1=O
  Potency: inactive

## CC(=O)c1ccc[nH]1
  Potency: inactive

## CC(C)C[C@H](NC(=O)CNC(=O)[C@H](Cc1ccc(O)cc1)NC(=O)[C@H](CO)NC(=O)[C@H](Cc1c[nH]c2ccccc12)NC(=O)[C@H](Cc1cnc[nH]1)NC(=O)[C@@H]1CCC(=O)N1)C(=O)N[C@@H](CCCN=C(N)N)C(=O)N1CCC[C@H]1C(=O)NCC(N)=O (stereo in doubt)
  Potency: inactive
